Data on 40 compounds can be found in PubChem BioAssay (NCI).

This is part of a sample that, as a whole, favours compounds with a hit. Of some 83,000 tested, about 20% had one in any assay.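 Each cell line was grown in a 96-well plate and treated with one concentration of compound for 48 hours. Values below 10 were considered active.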 Values without a mark were called inactive. Calls of active or inactive are those of the source.

The assay has as its system SW-620 colon. In words: NCI-60 one-dose screen, 48 h (100 = growth as untreated, 0 = no growth, -100 = all killed). As to conditions: 10 µM unless noted. The method, then: Growth inhibition of the SW-620 human tumor cell line is measured as a screen for anti-cancer activity. Cells are grown in 96 well plates and exposed to the test compound for 48 hours. Compounds are tested at a single concentration, which is 10^-5 M for most compounds. The reported endpoint is percent growth (GI% or GIPRCNT), where numbers from 0 - 100% represent growth inhibition, and numbers from -100% - 0 represent cell death. For example, a value of 40 represents 60% growth inhibition. A value of 0 means no net growth occurred over the course of the experiment. A value of -40 indicates 40% of cells at the beginning of the experiment died by the end of the experiment. A value of -100 means all cells are dead at the end of the experiment.
NCI-60 Human Tumor Cell Lines Screen was performed using the standard one-dose NCI protocol, which is described in more detail at https://dtp.cancer.gov/discovery_development/nci-60/default.htm.
Compounds with GIPRCNT values below 10 were considered active. Activity score was based on GIPRCNT using the following formula: […]
Score is 0 for GIPRCNT values of 100 or above, 50 for GIPRCNT values of 0, and 100 for GIPRCNT values of -100.
Turning to `Cc1ccc(-n2nc3n(/c2=N\C(=O)NS(=O)(=O)c2ccc(C)cc2)CCN3C2=NCCN2)cc1`, the growth was 104%. With `COc1cc(NCc2cn(-c3ccc(C(=O)O)cc3)nc2-c2ccc(C(=O)O)cc2)cc(OC)c1OC` the figure was 92%; with `CCOc1cc(NC(=O)c2ccccc2)c(OCC)cc1N`, 109%; with `O=C(OCc1ccc2c(Cl)cc(Cl)c(O)c2n1)N1CCN(C(=O)c2cc3cc(F)ccc3[nH]2)CC1`, 16.9%. With `COc1c(C(C)=O)c(OCCCCOc2c(C(C)=O)c(OC)c3ccoc3c2OC)c(OC)c2occc12` the figure was 93.4%. With `NS(=O)(=O)c1ccc(CCN2C(=O)/C(=C\c3ccccc3)C=C2c2ccc(Cl)cc2)cc1` the figure was 99.2%.

Turning to `Nn1c(Nc2ccc(S(=O)(=O)Nc3ncccn3)cc2)nnc(/C=C/c2c(O)ccc3ccccc23)c1=O`, the growth was 94%. Under `CCN(CC)CCCOc1ccc2c(c1)O/C(=C\c1cccc(OC)c1)C2=O` stands 73.9%; under `CCC(C)[C@H](NC(=O)NC(=O)NC(=O)CI)C(=O)OC` (stereo not given in full), 9.41% (active); under `Cn1cc(-c2nnc(-c3cn(C)c4ncccc34)s2)c2ccccc21`, 61.6%. Under `COc1ccc(OC)c([N+](=O)[O-])c1C(=O)CNC(C)=O` stands 106%; under `C=C(C)[C@@H]1CC[C@]2(C)[C@H](C(=O)C=C3[C@@H]4C[C@](C)(C(=O)N5CCN(C)CC5)CC[C@]4(C)CC[C@]32C)[C@@]1(C)CCC#N`, -80% [100 µM] (active); under `COc1ccc(/C=C(/C(=O)c2ccc(Cl)cc2)C(=O)C(F)(F)F)cc1`, 101%.

With `CC(C)=CC/C=C(/C)[C@H]1CC[C@]2(C)[C@@H]1CC[C@@H]1[C@@]3(C)CCCNC(C)(C)[C@@H]3CC[C@]12C`, the growth was -57.5% [100 µM] (active). With `CC(=O)CC(=O)SC1=NCCS1` the figure was 97.7%; with `COc1cc(OC)cc(C(=O)Nc2cc(-c3cccnc3)nc(NCCCN3CCOCC3)n2)c1`, 99.9%. Under `O=C(Nc1cccc(C2=NCCN2)c1)c1cccc(C(=O)Nc2cccc(C3=NCCN3)c2)c1` stands 98.2%; under `COc1ncc(-c2ccc3nc(N)n(-c4ccccc4C(F)(F)F)c(=O)c3c2)cc1S(=O)(=O)Nc1ccc(F)cc1F`, 34.2%. Consider `Nc1nc(N)c2c(n1)NC(c1ccc(F)cc1)C1CCc3ccccc3C1=N2` (stereo not given), for which the growth is 67.3%.

`O=c1[nH]c2cc(Cl)c(Cl)cc2n2cc3ncccc3c12`: the growth is 53.4%.

Consider `c1cc2ccc3cc2cc1CNCCN1CCNCc2ccc4ccc(cc4c2)CNCCN(CCNC3)CCNCc2ccc3ccc(cc3c2)CNCC1`, for which the growth is 23.4%. Regarding `CS(=O)(=O)c1cccnn1`, the growth was 95.5%. Consider `CC1(C(=O)O)CCC(N)(C(=O)O)C1(C)C` (stereo not given), for which the growth was 108%. Regarding `C[n+]1c(-c2ccccc2)c2cc(N)ccc2c2ccccc21`, the growth was 40.5%.

For `Cc1cccc(C[C@H](NC(=O)Nc2ccc(Cl)cc2F)C(=O)N[C@@H]2C(=O)N3C[C@H](OC(=O)CCN(C)C)C[C@H]3C(=O)N3CCCC[C@H]3C(=O)N[C@@H](C)C(=O)N3C[C@H](C)C[C@H]3C(=O)O[C@H]2C)c1`, the growth was 30.2%. Turning to `CC(C)CSc1ncnc2nc[nH]c12`, the growth was 104%. Under `CCOC(=O)C1=C(C(=O)c2ccc(Br)cc2)C(c2ccc(Br)cc2)NC(=S)N1` (stereo not given) stands 101%; under `Cn1cc(-c2noc(-c3cn(C)c4ncc(Br)cc34)n2)c2cc(Cl)ccc21`, 39.9%.

In the case of `Cc1cc(C)c(O)c(CNCCCCCCNCc2cc(C)cc(C)c2O)c1`, the growth was -75.4% (active). Regarding `O=C(NCc1ccc(Cn2c(=O)sn(-c3ccccc3)c2=O)cc1)OCc1ccc2c(Br)cc(Br)c(O)c2n1`, the growth is -50.2% (active). With `COc1ccc(C(C(=O)O)c2ccc(OC)cc2)cc1` the figure was 107%; with `CC(C)[C@H]1COC(=O)N1[C@@H]1C(=O)N([C@@H](CCC(=O)N2CCN(C3CCCC3)CC2)C(=O)N[C@@H]2CCCc3ccccc32)[C@@H]1/C=C/c1cccc(Cl)c1`, 61.9%. Under `COc1ccc2nc3c(cc2c1)C(=O)CC(c1ccccc1)C3` (stereo not given) stands 17.8%; under `N#C/C(=C(/O)CCCO)c1nc2ccccc2c(=O)[nH]1`, 108%; under `O=C(CSc1nccc(Nc2ccc(S(=O)(=O)Nc3ccccn3)cc2)n1)c1ccc(Cl)cc1`, 105%. With `CCOC(=O)c1nn(C2CCCCO2)c2ccc(NC(=O)CN3CCOCC3)cc12` (stereo not given) the figure was 104%. In the case of `N#CCCc1c[nH]c2ccccc12`, the growth is 92%.

Take `N/C(=N\c1nc2ccccc2[nH]1)NC(=O)Cc1cccc2ccccc12`: the growth was 85.6%. With `CC[C@]12C=CCN3CC[C@@]4(c5ccc(OC)cc5N(C)[C@H]4[C@@](O)(C(=O)OC)[C@@H]1OC(=O)CCC(=O)N[C@H](Cc1c[nH]c4ccccc14)C(=O)OC)[C@@H]32` the figure was -50.6% [100 µM] (active). Take `C#C[C@]1(O)CC[C@H]2[C@@H]3CC=C4c5nc(Nc6ccccn6)sc5CC[C@]4(C)[C@H]3CC[C@@]21C`: the growth was -24.9% (active).
